Screens as filed in PubChem.
Most compounds without a hit are left out; they make up all but 3.1% or so of the library.
HSF1 activator: increases HSF-1 driven luciferase reporter signal. AID 504408. activation, % at 9 µM. hit rate 1.7% among 300,000. NIH3T3-HGL HSF-1 luciferase reporter, MG132, 8 h; 100% = twice DMSO control signal;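 active = mean replicate activation of at least 50% with a set share of replicates each reaching 50%; inconclusive = only one of those two conditions met; inactive = mean below 50% and too few replicates reaching it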
HIF act: HIF pathway transcriptional activation; U2OS HRE-luciferase reporter, luminescence; normalized: DMSO 0%, desferrioxamine 100%; hit rate 0.32% among 300,000; activation, % at 7.5 µM (by protocol);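 active = mean activation of at least 10% of the iron chelator positive control signal, with at least half of replicates also reaching 10%; inconclusive = mean and replicate majority disagree about reaching 10%; inactive = mean and most replicates under 10%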
HSF1 inh: HSF1 inhibition | activity change, negative = inhibition, % at 7.5 µM (by protocol) | NIH3T3-HGL HSE-luciferase, MG132-induced, luminescence 8 h; stronger effect = lower value | hit rate 0.77% among 300,000;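 active = more than half of replicate wells show activity change below -50%, luminescence cut by over half; inconclusive = some wells, but at most half, below -50%; inactive = no replicate well below -50%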;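 note: luciferase reports HSF-1 transcriptional activity via heat shock element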
ARNT-TACC3 inh: disruptors of human ARNT/TACC3 interaction. AlphaScreen His-ARNT PAS-B/GST-TACC3 binding, luminescence; TACC3 fragment carries E629A point mutation. inhibition, % at 9.99 µM. hit rate 0.66% among 390,000;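 active = mean inhibition of replicates at least 50% and at least half of replicates each reaching 50%; inconclusive = half or more replicates reach 50% but mean below 50%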
HSP90 inh: HSP90 refolding inhibition in rabbit reticulocyte lysate; luciferase refolding luminescence, 3 h; inhibition, % at 5.6 µM; hit rate 0.91% among 290,000;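 active = inhibition above the screen-wide mean plus 3 SD, computed separately per campaign, cut at about 16% in these data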;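 note: inhibitors lower the luminescence because luciferase stays unfolded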
Each line names hits and unclear results; the compound was inactive in the other large screens.

C/C=C/c1ccc2c(c1)O[C@@H](CN(C)C(=O)NC(C)C)[C@@H](C)CN([C@H](C)CO)S2(=O)=O	none (no result: HSF1 activator, HIF act, HSF1 inh, HSP90 inh)
CCC(C)NS(=O)(=O)c1ccc(NC(=O)c2cccs2)cc1 (stereo not given)	none
COc1ccc(C2c3ccc(O)cc3Oc3ncn(CCCO)c(=N)c32)cc1 (stereo not given)	HSF1 activator 51
C[C@H](CO)N1C[C@H](C)[C@@H](CN(C)CC2CCCCC2)OCCCC[C@H](C)Oc2ccc(NS(=O)(=O)c3ccc(F)cc3)cc2C1=O	none (no result: HSF1 activator, HIF act, HSF1 inh, HSP90 inh)
O=C(C[C@@H]1CC[C@H]2[C@@H](COC[C@@H](O)CN2S(=O)(=O)c2ccc(Cl)cc2)O1)N[C@H]1CCN(Cc2ccccc2)C1	none (no result: HSF1 activator, HIF act, HSF1 inh, HSP90 inh)
COc1cc(/C=N/NC(=O)c2cccc(NC(=O)c3ccccc3C)c2)ccc1O	none
O=[N+]([O-])c1nn(-c2ccc3c(c2)OCCO3)n(O)c1=Nc1ccc(Cl)cc1	HSF1 inh -79
O=C(NC(=S)Nc1ccc2c(c1)OCO2)c1ccccc1	HSF1 activator 57
C/C(=N\NC(=O)c1cc(-c2cccs2)nc2ccccc12)c1ccccn1	ARNT-TACC3 inh 73
CC(=O)C1C(c2cn(-c3ccccc3)nc2-c2cccs2)NC(=O)NC1(O)C(F)(F)F (stereo not given)	ARNT-TACC3 inh 47.0
CC1(OC(=O)c2cccs2)C(=O)C=C2C=C3CCCN3C=C2C1=O (stereo not given)	ARNT-TACC3 inh 8.4 (no result: HSP90 inh)
Cc1cc2cc(CCNC(=O)c3cccs3)c(=O)[nH]c2cc1C	HSF1 activator 58
CCOC(=S)SCC(=O)Nc1nc(-c2ccc(Br)cc2)cs1	none
Cc1cccc(/C=N/NC(=O)c2ccncc2)n1	ARNT-TACC3 inh 63
Cn1ncc([N+](=O)[O-])c1C(=O)Nc1ccc(-c2nc3ccccc3o2)cc1	HSF1 activator 56.3
CN(C)CCCNC(=O)[C@@H]1[C@@H](CO)[C@@H]2Cn3c(ccc(-c4ccccc4)c3=O)[C@@H]2N1C	none (no result: HSF1 activator, HIF act, HSF1 inh, HSP90 inh)
COc1cc(OC)cc(C(=O)N(CCCN2C(=O)c3cccc4cccc(c34)C2=O)c2cccc(OC)c2)c1	HSF1 activator 59.4
CCCNC(=O)C[C@H]1CC[C@@H]2[C@H](COc3ccc(NC(=O)c4cccc(Cl)c4)cc3C(=O)N2C)O1	none (no result: HSF1 activator, HIF act, HSF1 inh, HSP90 inh)
COc1ccccc1NC(=O)C(=O)c1cn(CC(=O)N2CCCC2)c2ccccc12	none
Cc1n[nH]c(=S)n(NC(=O)CC(=O)Nn2c(=S)[nH]nc(C)c2=O)c1=O	ARNT-TACC3 inh 67
Cc1nn2c(=S)[nH]nc2[nH]c1=O	none
COc1ccc(O)c(/C=N/Nc2nc3ccccc3[nH]2)c1	HSF1 activator 236
CCOC(=O)c1ccc2nc(NC(=O)c3cccs3)sc2c1	none
Cc1cccc(C(=O)N/N=C/c2ccccn2)c1	HSF1 activator inconclusive, ARNT-TACC3 inh 54
Cn1c(NC(=O)/C=C/c2ccccc2)cc(=O)n(C)c1=O	none (no result: ARNT-TACC3 inh)
COc1ccc(/C(N)=N/OC(=O)CSc2ccc(C)cc2)cc1OC	HSF1 activator 57
COc1cc(/C=N/Nc2snc(SC)c2C#N)ccc1O	HSF1 activator 75
O=C(C[C@@H]1CC[C@H]2[C@@H](COC[C@H](O)CN2Cc2ccc(Cl)cc2)O1)NCc1cccc(F)c1	none (no result: HSF1 activator, HIF act, HSF1 inh, HSP90 inh)
CCC(Sc1nc2n[nH]c(C)c2c(=N)n1-c1ccc(C)c(Cl)c1)C(=O)N1CCOCC1 (stereo not given)	HSF1 activator 55.5
CCOc1ccc(-c2nnc(-c3ccncc3)o2)cc1	HSF1 activator 52
COC(=O)C1=C(C(=O)OC)[C@@H]2N(C)c3ccccc3[C@@]23C[C@@H](C(=O)OC)N(C(=O)CC(C)C)C3=N1	HSF1 inh -74.9 (no result: HSP90 inh)
Cc1ccc(S(=O)(=O)c2c(C)cc(C)nc2Oc2cccc(C(F)(F)F)c2)cc1	ARNT-TACC3 inh active
CS(=O)(=O)Nc1ccc2c(c1)[C@@H]1C[C@H](CC(=O)NCc3ccc(-c4ccccc4)cc3)O[C@@H](CO)[C@@H]1O2	none (no result: HSF1 activator, HIF act, HSF1 inh, HSP90 inh)
CC1(C)CC(=O)C2=C(C1)OC(N)=C(C#N)C2C#Cc1ccccc1 (stereo not given)	HSF1 activator 77.7
Oc1c(CN2CCCCC2)cc(COCc2ccccc2)c2cccnc12	HIF act 132.0, ARNT-TACC3 inh 62.5
O=S(=O)(Nc1cccc2ccccc12)c1ccccc1	HSF1 activator 61
Cc1ccc(C(=O)N/C(=C\c2ccc(-c3cccc([N+](=O)[O-])c3)o2)C(=O)NCCCN(C)C)cc1	none
C(=N\Nc1nc2ccccc2[nH]1)/c1ccncc1	none (no result: ARNT-TACC3 inh)
C[C@@H]1CCCCO[C@@H](CN(C)C(=O)Cc2ccccc2)[C@@H](C)CN([C@@H](C)CO)C(=O)c2cc(NS(=O)(=O)c3cn(C)cn3)ccc2O1	none (no result: HSF1 activator, HIF act, HSF1 inh, HSP90 inh)
Cc1cc(C(=O)COC(=O)CNC(=O)c2ccccc2)c(C)n1CC1CCCO1 (stereo not given)	HSF1 inh -50.2
CCCC(=O)Nc1ccc2c(c1)C(=O)N(C)C[C@@H](OC)[C@H](C)CN(C(=O)C1CCCC1)[C@@H](C)CO2	none (no result: HSF1 activator, HIF act, HSF1 inh, HSP90 inh)
Cc1cc(/C=C2\SC(=S)NC2=O)c(C)n1-c1cccc(O)c1	none
COCc1cc(=O)[nH]c(Nc2nc3ccccc3o2)n1	HSF1 activator 84, ARNT-TACC3 inh 60
O=C(CSc1nnc(Cc2ccccc2)n1Cc1ccccc1)NCc1ccco1	none
C[C@H](CO)N1C[C@H](C)[C@H](CN(C)S(C)(=O)=O)OCCCC[C@H](C)Oc2ccc(NS(=O)(=O)c3cccs3)cc2C1=O	none (no result: HSF1 activator, HIF act, HSF1 inh, HSP90 inh)
Cc1noc(C)c1NC(=O)Nc1ccc2c(c1)CC(=O)N([C@H](C)CO)C[C@H](C)[C@@H](CN(C)C(=O)Nc1ccc(F)cc1)O2	none (no result: HSF1 activator, HIF act, HSF1 inh, HSP90 inh)
Cc1ccc(NC(=O)c2onc(C)c2Cl)cc1	none
CCC(c1nnnn1Cc1ccco1)N(CCc1ccccc1)Cc1cc2cc(C)ccc2[nH]c1=O (stereo not given)	none (no result: HSP90 inh)
O=C(C[C@H]1CC[C@@H](NS(=O)(=O)c2ccccc2F)[C@@H](CO)O1)NCCCN1CCOCC1	none (no result: HSF1 activator, HIF act, HSF1 inh, HSP90 inh)
c1ccc(N2CCN(c3nc4cc5c(cc4s3)OCO5)CC2)cc1	HSF1 activator 72
Cc1cc(C)nc(S/C=C/C(=O)c2ccccc2F)n1	HSF1 activator 189
CN(C)CC(=O)Nc1ccc2c(c1)[C@@H]1C[C@@H](CC(=O)NCc3ccccc3)O[C@@H](CO)[C@@H]1O2	none (no result: HSF1 activator, HIF act, HSF1 inh, HSP90 inh)
O=C1c2cccc3c(N4CCCCC4)ccc(c23)C(=O)N1CCO	HSF1 activator 109
O=C(Nc1ccc(S(=O)(=O)N2CCOCC2)cc1)c1ccc(Br)o1	HSF1 activator 59
O=C(O)c1nccnc1C(=O)NCCc1c[nH]c2ccccc12	none
COc1cc(/C=N/Nc2cc(C)nc(N)n2)ccc1O	none
O=C(C[C@@H]1CC[C@H]2[C@@H](COC[C@@H](O)CN2S(=O)(=O)c2ccc(Cl)cc2)O1)N[C@@H]1CCN(Cc2ccccc2)C1	none (no result: HSF1 activator, HIF act, HSF1 inh, HSP90 inh)
Cc1cc(C)n2nc(-c3ccc(Br)cc3)cc2n1	HSF1 activator 51.6
O=C(NCC[C@H]1CC[C@H](NS(=O)(=O)c2ccc(F)cc2)[C@@H](CO)O1)Nc1ccc(Cl)cc1	none (no result: HSF1 activator, HIF act, HSF1 inh, HSP90 inh)
COc1ccccc1NC(=O)CSc1n[nH]c(Cc2ccccc2)n1	none
